MgrA-DNA mod: S. aureus MgrA activity modulators, primary screen, biochemical, S. aureus Newman, fluorescence polarization. MgrA-DNA binding. inhibition, % (test concentration not listed). 0.13% of 84,000 active; in the data active means inhibition above about 30%, passing the limit was not always enough;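 further: higher means less MgrA bound to DNA so lower polarization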
Large screens that a line does not name were inactive. Only a selection was taken, and hits are over-represented in it overall.

CCCCc1ccc(N/C=c2/c(C)c(C#N)c3nc4ccccc4n3c2=O)cc1	none
CN1CCc2[nH]c(=S)c(C#N)c(-c3ccccc3)c2C1	none
Cc1c(C(=O)O)c2ccccc2n1C	none
CN1C(=O)NC(=O)/C(=C/c2ccco2)C1=O	none
CN1CCc2c(C#N)c(Cl)nc(NCc3ccccc3)c2C1	none
CN1CCc2c(C#N)c(N)n(N)c(=S)c2C1	MgrA-DNA mod 161
O=C1NC(=O)N(c2ccccc2)C(=O)/C1=C/c1ccco1	none
Cc1ccc(N2C(=O)NC(=O)/C(=C/c3ccc(-c4cccc(C(=O)O)c4)o3)C2=O)cc1	none
O=C1NC(=S)N(c2ccccc2)C(=O)/C1=C/C=C/c1ccco1	MgrA-DNA mod 80
COC(=O)C1=C(C)NC(=O)C12C(C#N)=C(N)Oc1ccccc12 (configuration not stated)	none
